We go through 26 compounds from PubChem BioAssay (EPA / NIEHS).

Inconclusive results are not listed. The source made the active and inactive calls. Rule for the calls: active = hit-call score of the fitted dose curve at least 0.9, where 1 is the maximum; inconclusive = response in the unintended direction; inactive = score below 0.9.

The target of assay [1] is Serine/threonine-protein phosphatase PP1-alpha catalytic subunit (Homo sapiens) (UniProt P62136). The experiment in a line: NVS_ENZ_hPPP1CA: NovaScreen (NVS) Enzymatic Assay for human Protein Phosphatase 1 Aatalytic subunit Alpha (PPP1CA) (AID 2283200). The method, boiled down:
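Chemicals were first screened in duplicate at 25 uM, and those passing threshold (e.g. 30% inhibition) were run as concentration series to 50 uM. Cell-free recombinant protein, 1.33 h read, fluorescent substrate/product mobility-shift detection, normalised to DMSO.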

The target in assay [2] is human Phosphodiesterase 4A1 (PDE4A1), PDE4A (gene 5141) (UniProt P27815). The experiment in a line: NVS_ENZ_hPDE4A1: NovaScreen (NVS) Enzymatic Assay for human Phosphodiesterase 4A1 (PDE4A1) (AID 2283191). In short, it runs like this: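 Fluorescent substrate turnover by recombinant PDE4A1 read after 1 h by mobility-shift separation. Primary duplicate screen at 25 uM; hits retested in concentration series with a 50 uM maximum, relative to DMSO.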
human Phosphodiesterase 4A1 (PDE4A1), PDE4A (gene 5141), sequence (P27815 whole entry, looked up): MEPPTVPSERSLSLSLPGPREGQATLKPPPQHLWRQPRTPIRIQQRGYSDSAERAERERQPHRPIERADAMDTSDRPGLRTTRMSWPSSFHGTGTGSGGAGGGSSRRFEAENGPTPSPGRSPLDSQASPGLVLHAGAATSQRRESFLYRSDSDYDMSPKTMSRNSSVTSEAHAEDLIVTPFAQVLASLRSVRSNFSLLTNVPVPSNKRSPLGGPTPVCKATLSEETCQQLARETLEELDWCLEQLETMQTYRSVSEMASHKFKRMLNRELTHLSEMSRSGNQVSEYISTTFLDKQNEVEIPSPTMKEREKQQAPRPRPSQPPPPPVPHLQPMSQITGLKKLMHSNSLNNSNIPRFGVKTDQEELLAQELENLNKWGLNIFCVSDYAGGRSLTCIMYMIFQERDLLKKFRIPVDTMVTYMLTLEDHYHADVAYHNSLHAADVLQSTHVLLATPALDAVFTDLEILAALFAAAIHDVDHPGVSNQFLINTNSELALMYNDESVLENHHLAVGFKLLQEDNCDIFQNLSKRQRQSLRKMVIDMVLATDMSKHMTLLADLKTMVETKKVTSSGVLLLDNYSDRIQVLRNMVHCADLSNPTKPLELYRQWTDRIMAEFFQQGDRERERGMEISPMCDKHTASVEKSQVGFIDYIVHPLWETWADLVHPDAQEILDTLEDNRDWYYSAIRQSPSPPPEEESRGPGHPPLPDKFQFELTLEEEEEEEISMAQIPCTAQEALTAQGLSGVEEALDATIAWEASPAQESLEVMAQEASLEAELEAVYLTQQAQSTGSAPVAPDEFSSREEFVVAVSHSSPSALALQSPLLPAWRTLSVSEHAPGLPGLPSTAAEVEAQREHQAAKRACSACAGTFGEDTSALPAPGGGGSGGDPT

Assay [3] concerns the target human Phosphoinositide 3-kinase alpha (PI3Ka), PIK3CA (gene 5290) (UniProt P42336). The experiment in a line: NVS_ENZ_hPI3Ka: NovaScreen (NVS) Enzymatic Assay for human Phosphoinositide 3-kinase alpha (PI3Ka) (AID 2283196). In short, it runs like this: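 Duplicate single-point screen (25 uM), then singleton dose-response (max 50 uM) for compounds meeting the threshold. Cell-free kinase reaction, 1 h; fluorescent mobility-shift readout.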

The target of assay [4] is human Protein Tyrosine Phosphatase Non-receptor Type 4 (PTPN4), PTPN4 (gene 5775) (UniProt P29074). As to the kind of experiment: NVS_ENZ_hPTPN4: NovaScreen (NVS) Enzymatic Assay for human Protein Tyrosine Phosphatase Non-receptor Type 4 (PTPN4) (AID 2283208). In short, it runs like this: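 Screened in duplicate at 25 uM, with hits then titrated to a top concentration of 50 uM. Recombinant Sf9-derived PTPN4 turnover was read by fluorescence with electrophoretic separation, 1.33 h after compound addition. DMSO served as baseline.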

Assay [5] addresses human Phosphodiesterase 5 (PDE5), PDE5A (gene 8654) (UniProt O76074). As to the kind of experiment: NVS_ENZ_hPDE5: NovaScreen (NVS) Enzymatic Assay for human Phosphodiesterase 5 (PDE5) (AID 2283194). In short, it runs like this:
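Screening began in duplicate at 25 uM, with actives taken into concentration-response. Enzyme activity of recombinant PDE5 toward its substrate was measured at 1 h by fluorescence mobility-shift detection, relative to DMSO controls.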

The target in another assay is PPP2CA (gene 5515) (UniProt P67775). The experiment in a line: NVS_ENZ_hPPP2CA: NovaScreen (NVS) Enzymatic Assay for human Protein Phosphatase 2 Aatalytic subunit Alpha (PPP2CA) (AID 2283199). In short, it runs like this: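 Cell-free phosphatase activity: fluorescent substrate turnover by recombinant human enzyme, resolved by mobility shift at 1.33 h. Compounds passing the 25 uM duplicate primary screen were rerun in singleton series with a 50 uM top concentration.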
PPP2CA (gene 5515), sequence (P67775 whole entry, looked up): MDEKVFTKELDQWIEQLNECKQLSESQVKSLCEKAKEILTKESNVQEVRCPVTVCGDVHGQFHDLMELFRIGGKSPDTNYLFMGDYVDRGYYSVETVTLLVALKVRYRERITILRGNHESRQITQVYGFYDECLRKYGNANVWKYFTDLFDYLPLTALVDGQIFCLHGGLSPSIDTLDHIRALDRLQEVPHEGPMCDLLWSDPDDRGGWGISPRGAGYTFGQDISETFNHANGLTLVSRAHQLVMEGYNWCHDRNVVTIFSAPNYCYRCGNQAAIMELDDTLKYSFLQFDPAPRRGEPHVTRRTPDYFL

Assay [6] addresses human Phosphatase and Tensin Homolog (PTEN), PTEN (gene 5728) (UniProt P60484). As to the kind of experiment: NVS_ENZ_hPTEN: NovaScreen (NVS) Enzymatic Assay for human Phosphatase and Tensin Homolog (PTEN) (AID 2283203). The method, boiled down:
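Loss of fluorescent product signal after mobility-shift separation reports PTEN activity, recombinant human enzyme, 1 h after compound addition. Single 25 uM duplicate screen, then concentration-response on actives; DMSO baseline.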

Assay [7] has as its target Tyrosine-protein phosphatase non-receptor type 11 (Homo sapiens) (UniProt Q06124). As to the kind of experiment: NVS_ENZ_hPTPN11: NovaScreen (NVS) Enzymatic Assay for human Protein Tyrosine Phosphatase Non-receptor Type 11 (PTPN11) (AID 2283202). The method, boiled down:
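Compounds first tested in duplicate at 25 uM; those reaching ~30% inhibition rerun in singleton concentration-response, top 50 uM. Phosphatase activity measured after 0.5 h by fluorescence with mobility-shift separation, relative to DMSO.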

The target of assay [8] is human Rho Associated Coiled-coil Containing Protein Kinase 1 (ROCK1), ROCK1 (gene 6093) (UniProt Q13464). The experiment in a line: NVS_ENZ_hROCK1: NovaScreen (NVS) Enzymatic Assay for human Rho Associated Coiled-coil Containing Protein Kinase 1 (ROCK1) (AID 2283214). In short, it runs like this: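 Compounds first run in duplicate at 25 uM against recombinant human ROCK1, then followed in concentration series. Kinase activity was read 1 h post-dosing by fluorescence with mobility-shift separation, as signal loss relative to DMSO.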
human Rho Associated Coiled-coil Containing Protein Kinase 1 (ROCK1), ROCK1 (gene 6093), sequence (Q13464 whole entry, looked up): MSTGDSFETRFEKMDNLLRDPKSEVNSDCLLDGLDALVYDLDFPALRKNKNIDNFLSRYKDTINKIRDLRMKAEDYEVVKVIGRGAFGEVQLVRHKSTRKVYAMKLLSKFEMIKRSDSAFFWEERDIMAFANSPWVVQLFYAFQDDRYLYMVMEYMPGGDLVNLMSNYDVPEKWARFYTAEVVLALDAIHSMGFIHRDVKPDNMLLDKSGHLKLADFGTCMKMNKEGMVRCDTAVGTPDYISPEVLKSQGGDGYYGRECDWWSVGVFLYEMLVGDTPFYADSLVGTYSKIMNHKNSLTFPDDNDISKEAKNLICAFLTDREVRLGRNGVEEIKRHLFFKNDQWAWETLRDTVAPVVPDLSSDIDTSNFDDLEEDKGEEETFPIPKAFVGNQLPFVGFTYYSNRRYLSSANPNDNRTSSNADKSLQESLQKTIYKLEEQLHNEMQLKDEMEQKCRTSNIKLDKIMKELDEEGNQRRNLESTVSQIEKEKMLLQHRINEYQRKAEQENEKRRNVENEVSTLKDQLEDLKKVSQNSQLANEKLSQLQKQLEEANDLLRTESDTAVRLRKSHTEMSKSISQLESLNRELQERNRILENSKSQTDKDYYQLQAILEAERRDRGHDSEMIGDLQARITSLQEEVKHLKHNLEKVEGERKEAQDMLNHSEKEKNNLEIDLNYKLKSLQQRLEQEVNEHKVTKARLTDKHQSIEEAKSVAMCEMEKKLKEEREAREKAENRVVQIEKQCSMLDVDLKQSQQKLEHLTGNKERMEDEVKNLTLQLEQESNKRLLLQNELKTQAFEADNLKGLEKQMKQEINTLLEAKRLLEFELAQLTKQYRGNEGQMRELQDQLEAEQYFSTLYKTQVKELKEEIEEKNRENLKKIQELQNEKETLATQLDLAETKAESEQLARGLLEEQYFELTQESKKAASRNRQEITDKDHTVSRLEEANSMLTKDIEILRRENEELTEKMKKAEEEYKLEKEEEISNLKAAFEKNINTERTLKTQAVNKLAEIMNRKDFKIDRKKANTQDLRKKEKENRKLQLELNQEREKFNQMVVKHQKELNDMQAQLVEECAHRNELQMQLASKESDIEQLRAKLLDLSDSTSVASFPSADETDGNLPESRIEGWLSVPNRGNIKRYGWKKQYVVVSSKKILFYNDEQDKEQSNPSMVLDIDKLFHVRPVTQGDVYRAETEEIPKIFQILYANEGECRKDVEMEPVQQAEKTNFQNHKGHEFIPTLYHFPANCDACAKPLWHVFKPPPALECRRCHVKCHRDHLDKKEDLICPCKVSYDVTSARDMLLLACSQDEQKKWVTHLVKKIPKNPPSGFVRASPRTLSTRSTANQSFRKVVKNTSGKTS

Assay [9] addresses human Protein Tyrosine Phosphatase Non-receptor Type 6 (PTPN6), PTPN6 (gene 5777) (UniProt P29350). As to the kind of experiment: NVS_ENZ_hPTPN6: NovaScreen (NVS) Enzymatic Assay for human Protein Tyrosine Phosphatase Non-receptor Type 6 (PTPN6) (AID 2283210). In short, it runs like this: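 Recombinant human PTPN6 from SF9 cells, enzyme activity followed by fluorescence after mobility-shift separation of substrate and product at 1.33 h. Chemicals first tested at a single 25 uM in duplicate, then confirmed across concentration series; loss of signal relative to DMSO.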

The target of assay [10] is Tyrosine-protein phosphatase non-receptor type 12 (Homo sapiens) (UniProt Q05209). As to the kind of experiment: NVS_ENZ_hPTPN12: NovaScreen (NVS) Enzymatic Assay for human Protein Tyrosine Phosphatase Non-receptor Type 12 (PTPN12) (AID 2283204). In short, it runs like this: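 Single-concentration duplicates (25 uM) preceded singleton concentration-response up to 50 uM for chemicals passing threshold. Cell-free recombinant PTPN12 activity was read 1.33 h after dosing via fluorescence after mobility-shift separation; loss of signal versus DMSO.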

For assay [11], the target named is human Protein Tyrosine Phosphatase Receptor Type F (PTPRF), PTPRF (gene 5792) (UniProt P10586). As to the kind of experiment: NVS_ENZ_hPTPRF: NovaScreen (NVS) Enzymatic Assay for human Protein Tyrosine Phosphatase Receptor Type F (PTPRF) (AID 2283213). The method, boiled down: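 Cell-free fluorescence enzyme assay with recombinant protein and substrate; product separated by electrophoretic mobility shift. Read 1 h after dosing, single 25 uM duplicate screen, then concentration-response up to 50 uM; loss of signal vs DMSO.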

The target of assay [12] is cAMP-dependent protein kinase catalytic subunit alpha (Homo sapiens) (UniProt P17612). The experiment in a line: NVS_ENZ_hPKA: NovaScreen (NVS) Enzymatic Assay for human Protein Kinase A (PKA) (AID 2283192). The method, boiled down:
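Cell-free kinase activity read by fluorescence after mobility-shift separation of substrate and product, 1 h post-dosing. Single-concentration duplicate screen (25 uM) preceded singleton concentration series (top 50 uM); loss of signal versus DMSO.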

Assay [13] has as its target Tyrosine-protein phosphatase non-receptor type 13 (Homo sapiens) (UniProt Q12923). The experiment in a line: NVS_ENZ_hPTPN13: NovaScreen (NVS) Enzymatic Assay for human Protein Tyrosine Phosphatase Non-receptor Type 13 (PTPN13) (AID 2283205). In short, it runs like this:
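Screened first at a single 25 uM in duplicate; compounds passing the threshold (e.g. 30% inhibition) were rerun in concentration series, top 50 uM. Recombinant enzyme, fluorescent substrate, mobility-shift separation, 0.5 h read. Data fitted as inhibition relative to DMSO.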

Assay [14] has as its target human Protein Tyrosine Phosphatase Non-receptor Type 2 (PTPN2), PTPN2 (gene 5771) (UniProt P17706). As to the kind of experiment: NVS_ENZ_hPTPN2: NovaScreen (NVS) Enzymatic Assay for human Protein Tyrosine Phosphatase Non-receptor Type 2 (PTPN2) (AID 2283207). The method, boiled down: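 Activity measured as fluorescence after mobility-shift separation of substrate and product, 1 h after compound. Duplicate single-point 25 uM primary testing, concentration series for actives; inhibition scored as signal loss relative to DMSO baseline.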

Serine/threonine-protein phosphatase PP1-alpha catalytic subunit (Homo sapiens), sequence (P62136 whole entry, looked up): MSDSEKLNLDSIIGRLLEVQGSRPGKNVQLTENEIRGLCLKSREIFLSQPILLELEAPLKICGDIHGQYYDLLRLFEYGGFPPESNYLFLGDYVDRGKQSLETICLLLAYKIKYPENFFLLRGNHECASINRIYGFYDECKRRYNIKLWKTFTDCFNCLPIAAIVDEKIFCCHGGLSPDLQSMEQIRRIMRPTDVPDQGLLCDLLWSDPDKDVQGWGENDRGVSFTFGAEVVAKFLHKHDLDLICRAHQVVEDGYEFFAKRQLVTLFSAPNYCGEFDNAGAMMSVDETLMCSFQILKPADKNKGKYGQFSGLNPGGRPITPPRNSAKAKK
human Phosphoinositide 3-kinase alpha (PI3Ka), PIK3CA (gene 5290), sequence (P42336 whole entry, looked up): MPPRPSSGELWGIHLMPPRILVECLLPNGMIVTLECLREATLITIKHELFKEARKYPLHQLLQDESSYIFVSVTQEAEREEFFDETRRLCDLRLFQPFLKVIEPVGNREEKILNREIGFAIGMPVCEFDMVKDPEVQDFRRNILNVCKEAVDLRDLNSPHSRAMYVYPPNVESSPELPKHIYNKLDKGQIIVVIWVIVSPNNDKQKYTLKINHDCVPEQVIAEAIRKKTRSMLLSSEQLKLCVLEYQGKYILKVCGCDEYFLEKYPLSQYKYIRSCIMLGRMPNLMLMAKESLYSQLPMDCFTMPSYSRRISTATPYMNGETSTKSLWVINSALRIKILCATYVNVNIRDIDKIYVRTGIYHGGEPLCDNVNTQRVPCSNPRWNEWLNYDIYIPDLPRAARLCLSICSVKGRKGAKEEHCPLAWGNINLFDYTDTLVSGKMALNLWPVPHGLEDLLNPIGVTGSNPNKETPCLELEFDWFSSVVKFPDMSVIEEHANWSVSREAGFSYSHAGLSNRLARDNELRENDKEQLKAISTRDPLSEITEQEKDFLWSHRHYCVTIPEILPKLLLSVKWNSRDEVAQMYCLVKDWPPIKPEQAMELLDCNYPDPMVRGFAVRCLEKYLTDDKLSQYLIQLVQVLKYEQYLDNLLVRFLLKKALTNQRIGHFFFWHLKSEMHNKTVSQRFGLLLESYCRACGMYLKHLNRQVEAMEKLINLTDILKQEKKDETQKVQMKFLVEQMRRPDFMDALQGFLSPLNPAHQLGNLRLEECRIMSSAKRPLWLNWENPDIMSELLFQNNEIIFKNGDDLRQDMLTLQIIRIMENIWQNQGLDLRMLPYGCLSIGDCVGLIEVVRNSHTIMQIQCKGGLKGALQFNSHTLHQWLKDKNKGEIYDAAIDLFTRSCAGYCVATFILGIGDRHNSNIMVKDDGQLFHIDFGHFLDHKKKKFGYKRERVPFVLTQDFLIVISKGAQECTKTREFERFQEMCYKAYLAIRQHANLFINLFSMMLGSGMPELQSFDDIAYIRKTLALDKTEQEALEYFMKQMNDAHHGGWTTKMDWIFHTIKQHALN
human Protein Tyrosine Phosphatase Non-receptor Type 2 (PTPN2), PTPN2 (gene 5771), sequence (P17706 whole entry, looked up): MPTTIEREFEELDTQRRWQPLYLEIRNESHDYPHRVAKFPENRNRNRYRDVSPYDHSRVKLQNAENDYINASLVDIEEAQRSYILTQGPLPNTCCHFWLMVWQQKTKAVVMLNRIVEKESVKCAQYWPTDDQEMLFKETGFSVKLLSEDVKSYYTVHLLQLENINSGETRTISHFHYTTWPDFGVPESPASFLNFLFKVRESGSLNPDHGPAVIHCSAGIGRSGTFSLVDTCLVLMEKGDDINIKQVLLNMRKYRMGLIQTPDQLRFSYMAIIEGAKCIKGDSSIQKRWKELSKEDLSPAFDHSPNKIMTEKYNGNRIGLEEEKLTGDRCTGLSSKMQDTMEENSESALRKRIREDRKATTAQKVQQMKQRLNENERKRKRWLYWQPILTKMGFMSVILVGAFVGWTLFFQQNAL
human Phosphatase and Tensin Homolog (PTEN), PTEN (gene 5728), sequence (P60484 whole entry, looked up): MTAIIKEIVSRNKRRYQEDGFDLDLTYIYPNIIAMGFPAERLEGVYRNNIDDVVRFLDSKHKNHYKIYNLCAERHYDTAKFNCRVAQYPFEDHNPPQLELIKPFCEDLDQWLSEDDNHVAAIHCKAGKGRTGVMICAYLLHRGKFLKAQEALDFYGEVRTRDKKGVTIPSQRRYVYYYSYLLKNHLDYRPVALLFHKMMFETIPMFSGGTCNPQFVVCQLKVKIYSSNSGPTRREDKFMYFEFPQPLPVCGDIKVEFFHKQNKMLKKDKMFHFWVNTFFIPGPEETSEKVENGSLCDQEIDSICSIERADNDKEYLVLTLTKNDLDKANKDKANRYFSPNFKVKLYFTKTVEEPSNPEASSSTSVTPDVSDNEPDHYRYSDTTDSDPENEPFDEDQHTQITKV

For `CCOP(=S)(OCC)SCCSCC`, the compound was classed as inactive in assay [1].

`CCOP(=S)(OCC)Oc1ccc([N+](=O)[O-])cc1`: the outcome in assay [2] was inactive.

`CCCCN(CC)c1c([N+](=O)[O-])cc(C(F)(F)F)cc1[N+](=O)[O-]`: the result in assay [1] was inactive.

Take `Cc1ccn2nc(S(=O)(=O)Nc3c(F)cccc3F)nc2n1`: the call in assay [3] and in assay [4] was inactive.

With `CC[C@H](C)[C@H]1O[C@]2(C=C[C@@H]1C)C[C@@H]1C[C@@H](C/C=C(\C)[C@@H](O[C@H]3C[C@H](OC)[C@@H](O[C@H]4C[C@H](OC)[C@@H](NC)[C@H](C)O4)[C@H](C)O3)[C@@H](C)/C=C/C=C3\CO[C@@H]4[C@H](O)C(C)=C[C@@H](C(=O)O1)[C@]34O)O2`, the AC50 was 25 µM (active) in assay [2]; 39.3 µM (active) in assay [5]; 7.94 µM (active) in assay [3]; 16.8 µM (active) with PPP2CA (gene 5515); 0.0045 µM (active) in assay [6].

Consider `CCOC(=O)CC(SP(=O)(OC)OC)C(=O)OCC` (stereo unspecified), for which the outcome in assay [1] was inactive.

Take `CCC(=NOC/C=C/Cl)C1=C(O)CC(C2CCOCC2)CC1=O` (stereo unspecified): the outcome in assay [7] was inactive.

Regarding `CCC(=O)Nc1ccc(Cl)c(Cl)c1`, the AC50 in [2] was 25 µM (active). The outcome (in the assay with PPP2CA (gene 5515); in assay [8]) was inactive.

Consider `CCCOCC(=Nc1ccc(Cl)cc1C(F)(F)F)n1ccnc1`, for which the compound was classed as inactive in assay [2].

`CNC(=O)ON=C(C)SC`: the compound was classed as inactive in assay [3].

On to `CCCCOC(=O)c1ccccc1C(=O)O`, for which the compound was called inactive in [9].

Turning to `O=C(O)c1cc(Oc2ccc(C(F)(F)F)cc2Cl)ccc1[N+](=O)[O-]`, the outcome in assay [2] was inactive.

On to `CNC(=O)Oc1cccc2c1OC(C)(C)O2`, for which, in assay [7], the outcome was inactive.

Turning to `COc1ccc(C(=CC(=O)N2CCOCC2)c2ccc(Cl)cc2)cc1OC`, the AC50 in assay [2] is 0.0383 µM (active).

Take `CCOP(=O)(OCC)Oc1cc(C)nc(C(C)C)n1`: in assay [1], the call was inactive.

Turning to `CNC(=O)ON=C(SC)C(=O)N(C)C`, the outcome in [8] was inactive.

On to `O=[N+]([O-])c1cc(C(F)(F)F)c(Cl)c([N+](=O)[O-])c1Nc1ncc(C(F)(F)F)cc1Cl`, for which the compound was called inactive in assay [3] and in assay [1].

`CCCCSP(=O)(SCCCC)SCCCC`: the concentration at half-maximal activity (AC50) in assay [1] was 10.4 µM (active). Further, the call in assay [10] and in assay [11] was inactive.

Turning to `CC(C)=CC1C(C(=O)OCN2C(=O)C3=C(CCCC3)C2=O)C1(C)C` (stereo unspecified), in assay [3], the outcome was inactive.

On to `Nc1c(Cl)cc([N+](=O)[O-])cc1Cl`, for which the compound was called inactive in assay [12] and in [14]. Moreover, the AC50 in assay [13] was 25 µM (active).

In the case of `CC(C)[C@H](C(=O)O[C@H](C#N)c1cccc(Oc2ccccc2)c1)c1ccc(Cl)cc1`, the result in assay [6] was inactive.

Consider `CC(=NC#N)N(C)Cc1ccc(Cl)nc1`, for which the compound was classed as inactive in [11].

Turning to `CCc1cccc(CC)c1N(COC)C(=O)CCl`, the result in [14] was inactive.

On to `CSc1nc(NC(C)C)nc(NC(C)C)n1`, for which the concentration at half-maximal activity (AC50) in assay [2] is 3.43 µM (active); in [5] it was 5.79 µM (active).

For the compound `Cc1cc(C2CC2)nc(Nc2ccccc2)n1`, the compound was called inactive in assay [2].

With `CCOP(=S)(OCC)Oc1cc(C)nc(C(C)C)n1`, the compound was called inactive in [2], in assay [1] and in assay [14].

In general, AC50 refers to the midpoint of the concentration-response curve, whichever way the signal moves.
